Compound activity: PubChem, National Center for Advancing Translational Sciences (NCATS)
JMJD2A Tudor – qHTS Assay for Inhibitors of JMJD2A-Tudor Domain; Potency, µM (top dose mostly 114 µM), for the others: at the top dose activity change, negative = inhibition, most hits filed as inhibitors; AID 504339, 2011; hit rate 4.4% among 390,000; AlphaScreen JMJD2A-Tudor / H3K4me3 peptide binding; further: on the % scale 0 is the no-effect control and ±100 the full control effect; nearly all actives have a fitted effect of over 50% in size
HP1b binding inh – HTS for Inhibitors of HP1-beta Chromodomain Interactions with Methylated Histone Tails. AlphaScreen HP1-beta / biotin-H3K9me3 peptide binding. AID 540317, 2011. hit rate 0.56% among 390,000. Potency, µM (top dose mostly 114 µM), for the others: top-dose activity change, negative = inhibition, actives largely listed as inhibitors; further: nearly all actives have a fitted effect of over 70% in size
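Compound inhibition of the preformed complex between 50 nM HP1-beta and 50 nM biotinylated H3K9me3 peptide was read by AlphaScreen. Buffer was PBS pH 7.4 with 0.01% Tween-20. Incubations ran 30 min at room temperature, with 10 ug/mL donor/acceptor beads.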
L3MBTL1 inh – qHTS Assay for the Inhibitors of L3MBTL1. Lethal(3)malignant brain tumor-like protein 1 (Homo sapiens), Q9Y468. AlphaScreen L3MBTL1–H3K9me1 peptide binding. Potency, µM (doses to about 57.1 µM), without a hit: at the highest dose activity, negative = inhibition, most hits filed as inhibitors. hit rate 0.66% among 230,000; further: on the % scale 0 is the no-effect control and ±100 the full control effect; nearly all actives have a fitted effect of over 60% in size
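Displacement of a biotinylated histone H3(1-15) peptide monomethylated at Lys9 (75 nM) from L3MBTL1 (50 nM) was measured by AlphaScreen after a 30 min room-temperature compound incubation; cefsulodin titration served as intraplate control.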
BAZ2B inh – qHTS Assay for Inhibitors of BAZ2B. Bromodomain adjacent to zinc finger domain protein 2B (Homo sapiens), Q9UIF8. AlphaScreen BAZ2B-H3K14Ac peptide displacement. Potency, µM (highest dose often 114 µM), without a hit: top-dose activity change, negative = inhibition, actives largely listed as inhibitors. hit rate 4.4% among 360,000. AID 504333, 2011; further: on the % scale 0 is the no-effect control and ±100 the full control effect; nearly all actives have a fitted effect of over 60% in size
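AlphaScreen luminescence quantifies BAZ2B engagement of H3K14Ac peptide; the protein and biotinylated peptide are both at 50 nM final, buffer PBS pH 7.4 with 0.01% Tween-20, all steps at room temperature.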
Sfp PPTase inh – qHTS Assay for Inhibitors of Bacillus subtilis Sfp phosphopantetheinyl transferase (PPTase) | 4'-phosphopantetheinyl transferase ffp (Bacillus subtilis), Q9F4F7 | Biochemical Sfp PPTase activity, qHTS | Potency, µM, for inactives: largest response in the series, negative = inhibition, actives largely listed as inhibitors | hit rate 3.5% among 310,000;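 further: the enzyme is Sfp with the accession as filed and its product quenches rhodamine fluorescence; 0% = enzyme reaction without inhibitor and -100% = no enzyme wells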
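Reaction rates are the 30-min fluorescence difference (ex 525, em 598 nm) in wells containing 15 nM Sfp, 5 uM rhodamine-CoA and 12.5 uM BHQ-2-YbbR at pH 7.6 with 10 mM MgCl2.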
G9a block – qHTS Assay for Inhibitors of Histone Lysine Methyltransferase G9a. Histone-lysine N-methyltransferase EHMT2 (Homo sapiens), Q96KQ7. G9a H3K9 monomethylation, AlphaScreen, 2 h. Potency, µM (doses to about 102 µM), without a hit: top-dose activity, negative = inhibition, actives largely listed as inhibitors. hit rate 8.8% among 350,000; further: on the % scale 0 is the no-effect control and ±100 the full control effect; nearly all actives have a fitted effect of over 75% in size
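Enzyme 20 nM + cpd, 15 min RT; add b-H3K9 pep 500 nM / SAM 20 uM; 2 h RT; anti-H3K9me1 Ab 0.5 ug/mL + SA donor / anti-rabbit acceptor beads 20 ug/mL each, 10 min; AlphaScreen read.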
* marks the source's active call; other numbers are inactive results; ? = inconclusive; . = no result given; [ ] = remark or other dose. Sampled rows, rich in hits. Any-hit rate of the full collection: about 12%. The call rests on the fitted dose curve; in most records, active means well fitted curve in the direction sought with a large enough effect; inconclusive means small, poorly fitted or top-dose-only effect, or another doubt; inactive means no such curve, though single readings can be large; an effect the other way counts as inactive or inconclusive. Potency means the concentration at half of the fitted maximal effect.

SMILES | JMJD2A Tudor | HP1b binding inh | L3MBTL1 inh | BAZ2B inh | Sfp PPTase inh | G9a block
COc1ccc(-c2cc(C3CCN(Cc4cccc(C(F)(F)F)c4)CC3)[nH]n2)cc1 | ? | -5% | -3% | ? | 11% | ?
Cc1ccc(NC(=O)C(=O)NN)cc1 | -13% | 19% | -6% | ? | 5% | 50µM*
CC1CC(=O)N(c2ccc(C(C)C)cc2)C(=O)C1 | -6% | 36% | 46% | 23% | 13% | .
CCCOc1cccc(CN2CCCCC2c2cccnc2)c1 (centres undefined) | ? | 36% | . | ? | 26% | 45µM*
CCOc1ccc(-c2ccc(SC)nn2)cc1 | 7% | 31% | ? | -22% | 8% | -1%
Cc1nc(NCc2ccccc2)sc1C(=O)Nc1ccccc1 | -23% | 20% | 4% | ? | 6% | 50µM*
Cc1cccc(-n2c(=S)[nH]c3c(oc4ccccc43)c2=O)c1 | -1% | 26% | 12% | -6% | -23% | 13µM*
O=C(O)CCN1C(=O)/C(=C\c2ccc(OCc3ccccc3)c(OCc3ccccc3)c2)SC1=S | 45µM* | ? | . | 45µM* | 5% | 25µM*
COc1ccccc1NS(=O)(=O)c1ccc(OC)c([N+](=O)[O-])c1 | -22% | -7% | 3% | -13% | 13% | 3%
COc1ccc(CCNC(=O)/C(C#N)=C/c2ccc(OCC(=O)NCC3CCCO3)cc2)cc1OC (centres undefined) | -22%[57.1 µM] | 29% | -1% | 0% | 17% | 8%[0.501 µM]
CN(C)c1ccc(CN(C(=O)COc2ccc(F)cc2)C2CCS(=O)(=O)C2)cc1 (centres undefined) | -36% | -1% | -12% | ? | 7% | ?
Cn1c(C(O)C(O)c2ccccc2)nc2ccccc21 (centres undefined) | -7% | 37% | -2% | -3% | 2% | 3%
CCN(CC)c1ccc(-c2nc(-c3ccccc3C)no2)cc1[N+](=O)[O-] | -2% | 46% | . | -8% | . | -49%[59 µM]
CCC(C)NC(=O)CN1C(=O)NC2NC(=O)NC21 (centres undefined) | -4%[11.4 µM] | 6% | . | -17% | 9% | 1%
CC(=O)OCCOc1nc(NC(C)C)nc(NC(C)C)n1 | 79µM* | 10% | -1% | -2% | 15% | ?
COC(=O)CSc1nnc(NC(=O)c2ccc3c(c2)OCO3)s1 | -6% | 52% | . | -6% | -7% | 32µM*
COc1cc(/C=N/O)cc(Cl)c1OC | -2%[57.1 µM] | 5% | 3% | 2% | 6% | -4%[59 µM]
Cc1n[nH]c(=S)n(/N=C/c2ccccn2)c1=O | 2.8µM* | -1% | 21% | ? | 50µM* | ?
O=C(Nc1ccc(N2CCOCC2)cc1)c1cc2ccccc2o1 | -20% | 15% | -17% | -37% | -10% | -22%[12.7 µM]
COc1ccc(CNc2cccc3[nH]c(C(F)(F)F)nc23)cc1OC | ? | -26% | . | 50µM* | ? | -29%[2.33 µM]
Cc1cccc(C(=O)NNS(=O)(=O)c2ccccc2[N+](=O)[O-])c1 | ? | 8% | -8% | -7% | 6% | ?
COc1cc(C(CC(=O)N2CCCC2)c2c(OC)cc(OC)c3c(-c4ccccc4)cc(=O)oc23)cc(OC)c1OC (centres undefined) | 56µM* | -13% | . | 50µM* | -25% | 7%[12.7 µM]
Cc1ccc(S(=O)(=O)N(Cc2n[nH]c(=S)n2-c2ccccc2)c2ccccc2)cc1 | -28% | 24% | . | ? | -1% | .
CCc1ccccc1N(C)C(=O)c1cc2c(=O)oc3ccccc3c2s1 | -2% | 39% | . | 0% | . | -1%[59 µM]
Cc1[nH]c2ccc(-c3n[nH]c(=S)n3Cc3ccccc3)cc2c1C | ? | 9% | -17% | ? | -28% | 7.9µM*
SMILES | JMJD2A Tudor | HP1b binding inh | L3MBTL1 inh | BAZ2B inh | Sfp PPTase inh | G9a block
S=C(NCCCN(Cc1ccc(Cl)c(Cl)c1)c1ccc(Br)cn1)NCCc1cnc[nH]1 | 40µM* | . | . | . | . | .
Cc1cc(C(c2cc(C)c(N)c(C)c2)c2ccco2)cc(C)c1N | 79µM* | 79µM* | . | . | . | .
COc1ccc(-n2cc(-c3ccc(Br)cc3)[nH]c2=S)cc1 | -11% | 26% | ? | ? | -1% | -20%
CCc1ccc(NC(=O)c2cnc3sc(N4CCCC4)nn3c2=O)cc1 | -10% | 4% | . | -10% | . | 29%[59 µM]
O=C(NN1S(=O)(=O)c2ccccc2S1(=O)=O)c1ccc(Br)cc1 | -12% | 65% | 11% | 50µM* | ? | ?
CCN(CC)C(=O)CSc1nnc(-c2ccccn2)n1-c1ccc(C)c(C)c1 | ? | 50% | -8% | 45µM* | 8% | -7%[59 µM]
Cc1ccc(OCC(=O)Nc2nc(-c3ccc(Br)cc3)ns2)cc1 | -15% | 23% | . | -1% | . | 9%[59 µM]
COc1ccc(C2(c3ccc(OC)cc3)NC(=O)N(CC(=O)Nc3ccc(N4CCOCC4)cc3)C2=O)cc1 | ? | ? | -26% | ? | . | 40µM*
CCc1c(C)sc(NC(=O)CSc2nc3c(c(C(F)(F)F)n2)CCc2ccccc2-3)c1C#N | -13% | -4% | 11% | -1% | 45µM* | ?
CC1CCc2c(C(=O)NCc3ccco3)csc2C1 (centres undefined) | -6% | 22% | . | -37% | -9% | 56µM*
O=C(Nc1ccc(N2CCOCC2)cc1Cl)C1CCN(C(=O)OCc2ccccc2)CC1 | ? | 17% | -20% | -32% | -3% | -7%
Cc1ccc(Cl)cc1N1CCN(CC(O)COCc2ccco2)CC1 (centres undefined) | 7.1µM* | ? | -7% | 50µM* | ? | 11µM*
COC(=O)c1cccc(-n2c(=O)n(Cc3ccccc3)c(=O)c3[nH]cnc32)c1C | -14% | 5% | . | -5% | -26% | 18µM*
COc1cc(/C=C/c2cc[n+](C)cc2)ccc1OCC(=O)Nc1ccc(Cl)c(Cl)c1 | -13% | 15% | . | ? | -58% | ?
COC(=O)c1ccc(NC(=O)N2CCc3c([nH]c4ccccc34)C2c2ccc(C)cc2)cc1 (centres undefined) | ? | -10% | . | ? | . | -39%[59 µM]
CCOCCCNc1nc2c(S(=O)(=O)c3ccc(CC)cc3)nnn2c2ccc(Cl)cc12 | 17% | 44% | . | 3% | . | 1%[59 µM]
O=C(NCc1ccccn1)c1nc(-c2cccs2)no1 | -27% | 12% | 6% | 2% | 6% | 28µM*
CCCC(CCC)c1nc2ccncc2[nH]1 | ? | ? | . | ? | -12% | 50µM*
C[C@@]1(C(NC(=O)c2ccc(-c3ccccc3)cc2)c2ccc(Cl)cc2)C[C@H]1C1CCCCC1 (some centres undefined) | . | . | . | . | 8% | .
CCN(CC)c1nc(N)c2c(N)n(-c3ccccc3C)c(=S)c(C#N)c2c1C#N | 40µM* | ? | . | -31% | ? | -49%[2.33 µM]
